By inhibition is commonly meant the share of the control response that was lost under treatment. Read a high inhibition as a strong effect.

Values joined by “and” are separate entries in the source; they are usually repeats but may differ in a detail not shown here. Identical values can stand only once.

We go through 16 compounds from ChEMBL document CHEMBL1961873, “Compounds: GSK PKIS; Assays: Nanosyn kinase panel” (2012).
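Note: mean TRKC inhibition from the GSK PKIS kinase inhibitor set, with assays run by Nanosyn.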

NT-3 growth factor receptor (Homo sapiens), sequence (Q16288 32-839 limits assumed): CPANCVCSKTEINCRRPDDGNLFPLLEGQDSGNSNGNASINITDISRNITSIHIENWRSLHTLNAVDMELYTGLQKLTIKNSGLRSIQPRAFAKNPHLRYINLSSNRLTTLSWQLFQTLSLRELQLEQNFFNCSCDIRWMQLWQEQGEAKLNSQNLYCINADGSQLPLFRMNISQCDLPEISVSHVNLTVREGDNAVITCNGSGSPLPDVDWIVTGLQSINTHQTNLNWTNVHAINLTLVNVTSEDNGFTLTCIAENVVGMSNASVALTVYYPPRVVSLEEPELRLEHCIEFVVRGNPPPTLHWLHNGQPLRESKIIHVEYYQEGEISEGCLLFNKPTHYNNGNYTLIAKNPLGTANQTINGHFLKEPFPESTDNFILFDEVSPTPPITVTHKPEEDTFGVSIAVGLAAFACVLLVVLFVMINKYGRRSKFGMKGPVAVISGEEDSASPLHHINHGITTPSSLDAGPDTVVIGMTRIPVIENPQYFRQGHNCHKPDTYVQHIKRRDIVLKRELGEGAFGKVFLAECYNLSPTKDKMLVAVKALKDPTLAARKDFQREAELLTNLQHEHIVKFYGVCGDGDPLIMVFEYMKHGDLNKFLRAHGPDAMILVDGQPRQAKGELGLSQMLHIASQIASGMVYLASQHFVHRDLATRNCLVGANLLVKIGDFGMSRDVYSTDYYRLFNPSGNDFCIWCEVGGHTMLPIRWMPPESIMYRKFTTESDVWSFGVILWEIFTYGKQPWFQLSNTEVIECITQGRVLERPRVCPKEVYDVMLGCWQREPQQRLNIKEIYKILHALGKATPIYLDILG

This assay addresses NT-3 growth factor receptor (Homo sapiens) (UniProt Q16288). The conditions noted are these: at 1 µM.
Compound `NS(=O)(=O)c1ccc(N/N=C2\C(=O)Nc3cccc(CCc4ccncc4)c32)cc1` returned an inhibition of 41.9%.
To `COC(=O)Nc1nc2ccc(Oc3ccc(NC(=O)Nc4cc(C(F)(F)F)ccc4F)cc3)cc2s1` belongs 88.5%; to `CCn1c(-c2nonc2N)nc2cncc(C(=O)NCCNC)c21`, 3.4%; to `Cc1cc(O)cc(C)c1/C=C/c1cncc(C(=O)OC(C)(C)C)c1`, 5.85%.
Turning to `CS(=O)(=O)CCNCc1ccc(-c2ccc3ncnc(Nc4ccc(OCc5cccc(C(F)(F)F)c5)cc4)c3c2)o1`, the inhibition worked out at 10.1%.
In turn, `COC(=O)Nc1nc2cc(Oc3ccc(NC(=O)Nc4ccccc4)cc3)ccc2[nH]1` showed an inhibition of 7.05%.
The compound `O=C1Nc2ccccc2/C1=C1\CCc2cc(O)ccc21` displayed an inhibition of 77.5%.
With `CC1(C)CC(n2cnc(-c3ccc(F)cc3)c2-c2ccnc(N)n2)CC(C)(C)N1` the figure was 2.79%; with `COc1ccc(-c2nn3ncccc3c2-c2ccnc(Nc3ccc(F)c(F)c3)n2)cc1`, 4.85%.
To `CCS(=O)(=O)c1ccc(OC)c(Nc2ncc(-c3cccc(C(C)=O)c3)o2)c1` belongs 29.4%.
`COc1cc(Nc2ncc(-c3ccccc3)o2)cc(OC)c1` gave an inhibition of 30.5%.
To `c1cnn2ncc(-c3ccnc(NCCCN4CCOCC4)n3)c2c1` belongs 2.63%; to `Cc1c2ccc(N(C)c3ccnc(Nc4cccc(S(N)(=O)=O)c4)n3)cc2nn1C`, 11.1%.
To `CS(=O)(=O)Nc1ccc(-c2cc(-c3ccccc3)cc(C(N)=O)c2N)cc1` belongs 0.08%; to `O=C(O[C@H]1CN[C@H](C#Cc2cc3ncnc(Nc4ccc5c(cnn5Cc5ccccc5)c4)c3s2)C1)N1CCOCC1`, 1.3%.
To `Nc1nonc1-c1nc2cnccc2n1C1CC1` belongs 3.84% and 1.11%.
